Source: PubChem
Shown are actives, neighbours in structure and some others; about 3.7% of the full set was active somewhere.
Nrf2 ARE act – qHTS of Nrf2 Activators; AREc32 ARE-luciferase reporter (MCF7-derived line), luminescence, 24 h; Potency, µM (top dose mostly 46.1 µM), without a hit: top-dose activation, most hits filed as activators; 410,000 tested, 0.31% active; further: % of control where 0% means no effect; nearly all actives have a fitted effect of over 65% in size
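Each well held 1000 AREc32 cells, which were incubated with compound for 24 hr at 37 deg C after overnight attachment, and ARE reporter activity was quantified by firefly luciferase luminescence.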
A549 tox – Nrf2 qHTS screen for inhibitors: counterscreen for cytotoxicity | A549 ARE-Fluc cells, CellTiter-Fluor viability, 18-24 h | Potency, µM (titrated, usually from 46 µM), without a hit: at the highest dose activity change, negative = cytotoxicity, usual class: inhibitors | 390,000 tested, 0.16% active | AID 504648, 2011; further: on the % scale 0 is the no-effect control and ±100 the full control effect
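A549 ARE_Fluc cells in 5% FBS OPTI-MEM were exposed to compounds in concentration-response for 18-24 h at 37 deg C. Viability was read by CellTiter-Fluor fluorescence (Ex 405/Em 525) after 30 min, before the luciferase read.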
Nrf2 inh – Nrf2 qHTS screen for inhibitors. AID 504444, 2011. A549 ARE-Fluc reporter, luciferase luminescence, 18-24 h. Potency, µM (highest dose often 46 µM), for the others: at the highest dose activity change, negative = inhibition, hits mostly inhibitors. 360,000 tested, 2.1% active; further: on the % scale 0 is the no-effect control and ±100 the full control effect; nearly all actives have a fitted effect of over 60% in size
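Concentration-response testing used A549 ARE_Fluc cells at 5000 cells/well. Following an 18-24 h compound incubation, viability was read by fluorescence (Ex 405/Em 525) and luciferase output by luminescence.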
ELG1 repair inh – qHTS screen for small molecules that inhibit ELG1-dependent DNA repair in human embryonic kidney (HEK293T) cells expressing luciferase-tagged ELG1; HEK293T ELG1-luciferase reporter, luminescence, 16 h; DNA damage induced by 5-fluorouridine; Potency, µM (series often up to 46.1 µM), inactives show at the highest dose activity change, negative = inhibition, most hits filed as inhibitors; 330,000 tested, 2.3% active; further: on the % scale 0 is the no-effect control and ±100 the full control effect; nearly all actives have a fitted effect of over 55% in size
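Overnight (16 hr) co-exposure of 2,000 cells/well to 5-fluorouridine and compound at 37 °C preceded detection. Luciferase was quantified via ONE-Glo luminescence; loss of signal denotes inhibition.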
An asterisk follows results filed as active; [ ] = another dose, or the depositor's remark. The call rests on the fitted dose curve; in most records, active means well fitted curve in the direction sought with a large enough effect; inconclusive means small, poorly fitted or top-dose-only effect, or another doubt; inactive means no such curve, though single readings can be large; an effect the other way counts as inactive or inconclusive. Potency means the concentration at half of the fitted maximal effect.

How did Cc1nn2c(=O)cc(COC(=O)c3ccc(NC(=O)C4CCCCC4)cc3)nc2s1 do in these assays?
Nrf2 ARE act: 1%; A549 tox: 9%

Results for O=C(N(c1ccccc1)c1ccccc1)N(c1ccccc1)c1ccccc1 ?
Nrf2 ARE act: 4%; A549 tox: -9%; Nrf2 inh: inconclusive; ELG1 repair inh: inconclusive

How did COc1ccc2cc3cc(C(=O)Nc4ccc5c(c4)OCCO5)oc3nc2c1 do in these assays?
Nrf2 ARE act: 2%; A549 tox: -25%; Nrf2 inh: 18µM*; ELG1 repair inh: inconclusive

What do the screens show for `CCOc1ccc(Nc2nc(N)nc(CN3CCN(c4ccccc4F)CC3)n2)cc1`?
Nrf2 ARE act: 4%; A549 tox: -12%; Nrf2 inh: inconclusive; ELG1 repair inh: 16µM*

Results for O=C(/C=C/c1cccc(F)c1)Nc1cc(S(=O)(=O)N2CCOCC2)ccc1Cl ?
Nrf2 ARE act: 11%; A549 tox: -10%; Nrf2 inh: inconclusive; ELG1 repair inh: 26µM*

Results for C=CCn1c(SCc2ccccc2Cl)nnc1-c1sc2nc(C)cc(C)c2c1N ?
Nrf2 ARE act: 0%; A549 tox: -8%; Nrf2 inh: 1%; ELG1 repair inh: 21µM*

Results for CCc1ccccc1N(C)C(=O)c1cc2c(s1)-c1c(C)cccc1OC2 ?
Nrf2 ARE act: 6%; A549 tox: 7%; Nrf2 inh: -11%

How did CCOc1ccc(CCNc2nc3ccccc3n3cnnc23)cc1OCC do in these assays?
Nrf2 ARE act: 3%; A549 tox: -5%; Nrf2 inh: inconclusive; ELG1 repair inh: 21µM*

Results for CCn1c(=NC(=O)c2ccc(S(=O)(=O)N3CCCC3)cc2)sc2cc(Br)ccc21 ?
Nrf2 ARE act: 0%; A549 tox: -2%; Nrf2 inh: -21%

What do the screens show for `Cn1c2c(c3ccccc31)CCN(CCCCN1CCN(c3ccccc3)CC1)C2=O`?
Nrf2 ARE act: -1%; A549 tox: inconclusive; Nrf2 inh: 11%

How did CCc1ccc(NC(=O)c2cnc(N3CCN(c4ccccn4)CC3)c3ccccc23)cc1 do in these assays?
Nrf2 ARE act: 0%; A549 tox: inconclusive; Nrf2 inh: 12µM*; ELG1 repair inh: inconclusive

What do the screens show for `Cc1ccc(NS(=O)(=O)c2cc3c(cc2Cl)CCC(=O)N3)cc1C`?
A549 tox: 1%; Nrf2 inh: -21%

How did COc1cccc2c1OCC(C(=O)O)C2 (stereo not given) do in these assays?
Nrf2 ARE act: 0%; A549 tox: -1%; Nrf2 inh: 7%; ELG1 repair inh: 10%

What do the screens show for `COc1ccc(CNC(=O)[C@H](C)N2C(=O)N3CCc4c([nH]c5ccccc45)[C@@]3(C)C2=O)cc1OC`?
Nrf2 ARE act: 1%; A549 tox: -2%; Nrf2 inh: 16µM*; ELG1 repair inh: inconclusive

What do the screens show for `O=C(CCCN1C(=O)c2ccccc2C1=O)NCCc1ccc(OC(F)F)cc1`?
Nrf2 ARE act: 0%; A549 tox: -4%; Nrf2 inh: -5%; ELG1 repair inh: 7%

Results for COc1cccc(CC(=O)Nc2nc(-c3cc(OC)ccc3OC)cs2)c1 ?
Nrf2 ARE act: 0%; A549 tox: -1%; Nrf2 inh: -13%; ELG1 repair inh: -20%

What do the screens show for `CCOC(=O)/C=C1\CN(Cc2cc(OC)c(OC)c(OC)c2)S(=O)(=O)c2ccc(C(F)(F)F)cc21`?
Nrf2 ARE act: 2%; A549 tox: 0%; Nrf2 inh: 21µM*; ELG1 repair inh: inconclusive

Results for O=C(c1cc(-c2ccccn2)nc2c(Cl)cccc12)N1CCN(S(=O)(=O)c2ccccc2)CC1 ?
Nrf2 ARE act: 14%; A549 tox: -12%; Nrf2 inh: 6%; ELG1 repair inh: 18µM*

How did CCOc1ccc(OCC(=O)N2CCN(S(=O)(=O)c3ccccc3)CC2)cc1 do in these assays?
Nrf2 ARE act: -1%

Results for CC(=O)Oc1ccc(C(=O)Nc2cccc(C(=O)c3cccc(NC(=O)c4ccc(OC(C)=O)cc4)c3)c2)cc1 ?
Nrf2 ARE act: 0%; A549 tox: -7%; Nrf2 inh: -26%; ELG1 repair inh: 23µM*

How did CCn1c(C)[n+](Cc2ccccc2)c2ccc(Cl)cc21 do in these assays?
Nrf2 ARE act: -1%; A549 tox: -12%; Nrf2 inh: -29%; ELG1 repair inh: 15µM*

What do the screens show for `Cc1cc(C)n2nc(SCC(=O)Nc3ccc(F)c(F)c3F)nc2n1`?
Nrf2 ARE act: 0%; A549 tox: -12%; Nrf2 inh: 15µM*; ELG1 repair inh: -12%

What do the screens show for `CNS(=O)(=O)c1cn(CC(=O)Nc2cccc(C(F)(F)F)c2)cc1S(=O)(=O)NC`?
Nrf2 ARE act: 4%; A549 tox: 0%; Nrf2 inh: 1%

What do the screens show for `CCOc1ccc(NC(=O)c2ccc3c(=O)n4c(nc3c2)CCCCC4)cc1`?
Nrf2 ARE act: 0%; A549 tox: 0%; Nrf2 inh: inconclusive; ELG1 repair inh: -25%

What do the screens show for `COc1ccc2[nH]c3c(N4CCN(Cc5ccc6c(c5)OCO6)CC4)ncnc3c2c1`?
Nrf2 ARE act: 7%; A549 tox: -16%; Nrf2 inh: inconclusive; ELG1 repair inh: 26µM*

Results for CC(=O)N1C[C@H]2CON(C)[C@H]2C[C@H]1c1ccc(-c2ccccc2)cc1 ?
Nrf2 ARE act: -1%

What do the screens show for `CCOc1ccc(C(=O)N/N=C(\c2ccccc2)c2ccccn2)cc1`?
Nrf2 ARE act: 8%; A549 tox: inconclusive; Nrf2 inh: 21µM*; ELG1 repair inh: inconclusive

How did Cc1ccc(CNC(=O)c2cc3sc(Cl)cc3n2C)cc1 do in these assays?
Nrf2 ARE act: 1%; A549 tox: -3%; Nrf2 inh: inconclusive

How did N#Cc1ccc(NC(=O)Nc2ccc(Cl)cc2)cc1 do in these assays?
Nrf2 ARE act: 2%; A549 tox: inconclusive; Nrf2 inh: 18µM*; ELG1 repair inh: inconclusive

Results for CC(=O)c1cccc(S(=O)(=O)NCC(c2ccco2)N2CCCCC2)c1 (stereo not given) ?
Nrf2 ARE act: 2%; A549 tox: -4%; Nrf2 inh: 11%; ELG1 repair inh: 0.58µM*

What do the screens show for `CCOc1ccccc1C(=O)NC1CCN(CC(=O)Nc2cc(OC)ccc2OC)CC1`?
Nrf2 ARE act: 0%; A549 tox: 0%; Nrf2 inh: 23µM*; ELG1 repair inh: inconclusive

How did O=C1N[C@@H](Cc2c[nH]c3ccccc23)COC(=O)[C@@H](Cc2ccc(F)cc2)CC/C=C/C[C@@H]1CC(=O)N(CCO)Cc1ccccc1 do in these assays?
Nrf2 ARE act: -1%; A549 tox: inconclusive; Nrf2 inh: inconclusive; ELG1 repair inh: 21µM*

What do the screens show for `CCOC(=O)c1[nH]c(C)c(C(=O)OCC(=O)NCc2ccc(Cl)cc2)c1C`?
Nrf2 ARE act: 0%; A549 tox: -6%; Nrf2 inh: 0%; ELG1 repair inh: 15%
